The record followed here is the supplement of paper PMC12669032.

One test has as its system Escherichia coli IAI1. The test is described as follows: growth AUC relative to DMSO control (median of replicates) (fraction); higher = more growth (less inhibition), active = hit call of the paper. The note with it: 20 µM; 24 h. The gist of the method: (§1)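 Three biological replicates, each grown on a separate day, were combined as a median for every value. In each, a gut bacterial monoculture in mGAM started at OD600 0.05 and grew anaerobically at 37 °C with 20 µM compound (1% DMSO), with OD600 read hourly over 24 h. Area under the growth curve was normalised against the plate median of solvent-only wells, or against row and column medians on the industrial chemical plate, after the minimum OD was set to 0.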
As for `Nc1cccc(O)c1`, the “growth AUC” value is 1.01 (inactive).

For `CCc1cccc(C)c1NC(C)C(=O)O` (racemic), the “growth AUC” value was 0.977 (inactive).

Regarding `CCc1ccc(C(c2ccc(CC)cc2)C(Cl)Cl)cc1`, the “growth AUC” value is 1.01 (inactive).

With `CC(C)N(C(=O)CS(=O)CC(=O)O)c1ccc(F)cc1` (stereo not drawn), the “growth AUC” value is 0.941 (inactive).

With `O=[N+]([O-])c1ccc(Oc2c(Cl)cc(Cl)cc2Cl)cc1`, the “growth AUC” value is 1.03 (inactive).

Consider `CCOC(=O)c1nc(C(Cl)(Cl)Cl)n(-c2ccc(Cl)cc2Cl)n1`, for which the “growth AUC” value is 1.01 (inactive).

As to `Cc1ccc2c(c1)[C@H](Nc1nc(N)nc(C(C)F)n1)[C@@H](C)C2` (stereo partly drawn), the “growth AUC” value was 1.02 (inactive).

For the compound `CCCCCCCC(=O)Oc1c(Br)cc(C#N)cc1Br`, the “growth AUC” value is 0.924 (inactive).

With `CCNc1nc(N)[nH]c(=O)n1`, the “growth AUC” value is 1 (inactive).

`CN(C)C(=O)Nc1cc(C(C)(C)C)on1`: the “growth AUC” value was 1.01 (inactive).

For `O=C(NC(=O)c1c(F)cccc1F)Nc1cc(C(F)(F)F)cc(C(F)(F)F)c1Cl`, the “growth AUC” value is 0.971 (inactive).

For `COC(=O)CSc1cc(N=c2sc(=O)n3n2CCCC3)c(F)cc1Cl`, the “growth AUC” value is 0.963 (inactive).

Regarding `CCN(Cc1c(F)cccc1Cl)c1c([N+](=O)[O-])cc(C(F)(F)F)cc1[N+](=O)[O-]`, the “growth AUC” value was 0.986 (inactive).

For the compound `CCNC(=O)[C@@H](C)OC(=O)Nc1ccccc1`, the “growth AUC” value is 1.01 (inactive).

As for `CON=C(Cc1cccnc1)c1ccc(Cl)cc1Cl`, the “growth AUC” value was 0.986 (inactive).

In the case of `COC(=O)Nc1ccc(Cl)c(Cl)c1`, the “growth AUC” value was 0.939 (inactive).

Take `CC[N+](CC)(CC(=O)Nc1c(C)cccc1C)Cc1ccccc1.O=C([O-])c1ccccc1`: the “growth AUC” value is 1.04 (inactive).

With `CC(C)(C)[C@@H](O)[C@@H](Cc1ccc(Cl)cc1)n1cncn1` (mixture of isomers), the “growth AUC” value is 0.986 (inactive).

For the compound `COCC(=O)N(c1c(C)cccc1C)C(C)C(=O)O` (stereo not drawn), the “growth AUC” value is 1.01 (inactive).

`COC(=O)c1ccccc1S(=O)(=O)NC(=O)n1nc(OCC(C)O)n(C)c1=O` (stereo not drawn): the “growth AUC” value is 0.991 (inactive).

In the case of `CCOC(=O)Cc1[nH]nc2ccc(Cl)cc12`, the “growth AUC” value was 1 (inactive).

For the compound `CCCCCCCC/C=C\CCCCCCCC(N)=O`, the “growth AUC” value was 0.953 (inactive).

Consider `COC1CCC2(CC1)NC(=O)C(c1cc(C)ccc1C)=C2OC1OC(CO)C(O)C(O)C1O` (stereo not drawn), for which the “growth AUC” value is 1.03 (inactive).

In the case of `COC(=O)c1ccc(C(F)(F)F)nc1S(=O)(=O)[N-]C(=O)Nc1nc(OC)cc(OC)n1.[Na+]`, the “growth AUC” value was 0.966 (inactive).

On to `COC1CCC2(CC1)NC(=O)C(c1cc(C)ccc1C)=C2O` (stereo not drawn), for which the “growth AUC” value was 1.02 (inactive).

With `O=C(Nc1ccc(O)cc1-c1ccc(Cl)cc1)c1cccnc1Cl`, the “growth AUC” value is 0.976 (inactive).

As to `Cc1nn(C)c(F)c1C(=O)Nc1ccccc1C(C)CC(C)C` (stereo not drawn), the “growth AUC” value is 1.01 (inactive).

As to `O=C(NCc1ncc(C(F)(F)F)cc1Cl)c1c(Cl)cccc1Cl`, the “growth AUC” value is 1.03 (inactive).

With `CC1COc2ccccc2N1C(=O)C(Cl)Cl` (stereo not drawn), the “growth AUC” value was 0.973 (inactive).

`CCc1cccc(C)c1NC(=O)C(=O)O`: the “growth AUC” value was 1 (inactive).

In the case of `Cc1[nH]oc(=O)c1N=Nc1ccccc1Cl`, the “growth AUC” value was 0.962 (inactive).

Consider `COc1ccccc1C(=O)NS(=O)(=O)c1ccc(C(=O)NC2CC2)cc1`, for which the “growth AUC” value is 1.02 (inactive).

Take `O=C(O)c1ccc(Cl)cc1Cl`: the “growth AUC” value was 0.993 (inactive).

Turning to `CCCCCCCC/C=C\CCCCCCCCCCCCC`, the “growth AUC” value was 1.03 (inactive).

`COC(=O)COc1ccc(Cl)cc1C`: the “growth AUC” value was 1.01 (inactive).

Take `CC(C)OC(=O)N[C@H](C(=O)N[C@H](C)c1nc2ccc(F)cc2s1)C(C)C`: the “growth AUC” value was 1 (inactive).

Consider `CCNc1nc(N)nc(Cl)n1`, for which the “growth AUC” value was 1 (inactive).

In the case of `Cc1nn(C)c(OCC(=O)c2ccccc2)c1C(=O)c1ccc(Cl)cc1Cl`, the “growth AUC” value is 1 (inactive).

Take `Cc1cc(C)c(C2=C(O)C3(CCCC3)OC2=O)c(C)c1`: the “growth AUC” value was 1.01 (inactive).

The subject of a further test is Eubacterium rectale. Described as above. The note with it: 20 µM; 24 h. The method, boiled down: as §1
In the case of `Nc1cccc(O)c1`, the “growth AUC” value was 0.984 (inactive).

In the case of `CCc1cccc(C)c1NC(C)C(=O)O` (racemic), the “growth AUC” value was 1.19 (inactive).

For the compound `CCc1ccc(C(c2ccc(CC)cc2)C(Cl)Cl)cc1`, the “growth AUC” value is 0.935 (inactive).

On to `CC(C)N(C(=O)CS(=O)CC(=O)O)c1ccc(F)cc1` (stereo not drawn), for which the “growth AUC” value was 0.829 (inactive).

For `O=[N+]([O-])c1ccc(Oc2c(Cl)cc(Cl)cc2Cl)cc1`, the “growth AUC” value is 1.02 (inactive).

For `CCOC(=O)c1nc(C(Cl)(Cl)Cl)n(-c2ccc(Cl)cc2Cl)n1`, the “growth AUC” value is 0.961 (inactive).

As for `Cc1ccc2c(c1)[C@H](Nc1nc(N)nc(C(C)F)n1)[C@@H](C)C2` (stereo partly drawn), the “growth AUC” value was 0.91 (inactive).

`CCCCCCCC(=O)Oc1c(Br)cc(C#N)cc1Br`: the “growth AUC” value is 1.15 (inactive).

Turning to `CCNc1nc(N)[nH]c(=O)n1`, the “growth AUC” value is 0.995 (inactive).

Regarding `CN(C)C(=O)Nc1cc(C(C)(C)C)on1`, the “growth AUC” value was 0.949 (inactive).

Regarding `O=C(NC(=O)c1c(F)cccc1F)Nc1cc(C(F)(F)F)cc(C(F)(F)F)c1Cl`, the “growth AUC” value was 0.941 (inactive).

Consider `COC(=O)CSc1cc(N=c2sc(=O)n3n2CCCC3)c(F)cc1Cl`, for which the “growth AUC” value was 1.12 (inactive).

As for `CCN(Cc1c(F)cccc1Cl)c1c([N+](=O)[O-])cc(C(F)(F)F)cc1[N+](=O)[O-]`, the “growth AUC” value was 0.896 (inactive).

Turning to `CCNC(=O)[C@@H](C)OC(=O)Nc1ccccc1`, the “growth AUC” value is 1.01 (inactive).

For the compound `CON=C(Cc1cccnc1)c1ccc(Cl)cc1Cl`, the “growth AUC” value was 0.919 (inactive).

Turning to `COC(=O)Nc1ccc(Cl)c(Cl)c1`, the “growth AUC” value is 0.973 (inactive).

For `CC[N+](CC)(CC(=O)Nc1c(C)cccc1C)Cc1ccccc1.O=C([O-])c1ccccc1`, the “growth AUC” value is 1.14 (inactive).

For the compound `CC(C)(C)[C@@H](O)[C@@H](Cc1ccc(Cl)cc1)n1cncn1` (mixture of isomers), the “growth AUC” value is 1.02 (inactive).

Turning to `COCC(=O)N(c1c(C)cccc1C)C(C)C(=O)O` (stereo not drawn), the “growth AUC” value was 1.09 (inactive).

Take `COC(=O)c1ccccc1S(=O)(=O)NC(=O)n1nc(OCC(C)O)n(C)c1=O` (stereo not drawn): the “growth AUC” value was 1.08 (inactive).

With `CCOC(=O)Cc1[nH]nc2ccc(Cl)cc12`, the “growth AUC” value was 1.03 (inactive).

Turning to `CCCCCCCC/C=C\CCCCCCCC(N)=O`, the “growth AUC” value is 1.14 (inactive).

Turning to `COC1CCC2(CC1)NC(=O)C(c1cc(C)ccc1C)=C2OC1OC(CO)C(O)C(O)C1O` (stereo not drawn), the “growth AUC” value was 1.1 (inactive).

As for `COC(=O)c1ccc(C(F)(F)F)nc1S(=O)(=O)[N-]C(=O)Nc1nc(OC)cc(OC)n1.[Na+]`, the “growth AUC” value was 0.961 (inactive).

Take `COC1CCC2(CC1)NC(=O)C(c1cc(C)ccc1C)=C2O` (stereo not drawn): the “growth AUC” value is 1.13 (inactive).

As to `O=C(Nc1ccc(O)cc1-c1ccc(Cl)cc1)c1cccnc1Cl`, the “growth AUC” value was 0.962 (inactive).

For `Cc1nn(C)c(F)c1C(=O)Nc1ccccc1C(C)CC(C)C` (stereo not drawn), the “growth AUC” value was 0.932 (inactive).

In the case of `O=C(NCc1ncc(C(F)(F)F)cc1Cl)c1c(Cl)cccc1Cl`, the “growth AUC” value was 0.98 (inactive).

On to `CC1COc2ccccc2N1C(=O)C(Cl)Cl` (stereo not drawn), for which the “growth AUC” value was 0.989 (inactive).

Turning to `CCc1cccc(C)c1NC(=O)C(=O)O`, the “growth AUC” value is 0.989 (inactive).

With `Cc1[nH]oc(=O)c1N=Nc1ccccc1Cl`, the “growth AUC” value is 1.03 (inactive).

As to `COc1ccccc1C(=O)NS(=O)(=O)c1ccc(C(=O)NC2CC2)cc1`, the “growth AUC” value is 0.97 (inactive).

Turning to `O=C(O)c1ccc(Cl)cc1Cl`, the “growth AUC” value was 0.957 (inactive).

`CCCCCCCC/C=C\CCCCCCCCCCCCC`: the “growth AUC” value was 0.946 (inactive).

Consider `COC(=O)COc1ccc(Cl)cc1C`, for which the “growth AUC” value is 0.979 (inactive).

Turning to `CC(C)OC(=O)N[C@H](C(=O)N[C@H](C)c1nc2ccc(F)cc2s1)C(C)C`, the “growth AUC” value is 1.13 (inactive).

Regarding `CCNc1nc(N)nc(Cl)n1`, the “growth AUC” value was 1.02 (inactive).

On to `Cc1nn(C)c(OCC(=O)c2ccccc2)c1C(=O)c1ccc(Cl)cc1Cl`, for which the “growth AUC” value was 1.04 (inactive).

As to `Cc1cc(C)c(C2=C(O)C3(CCCC3)OC2=O)c(C)c1`, the “growth AUC” value is 0.996 (inactive).
